Bioassay records deposited in PubChem BioAssay by Broad Institute.
The sample as a whole holds a higher share of hits than the screen did.
U2OS ROS induce = ROS inducers in U2OS cancer cells, primary screen, cell-based, H2DCF-DA fluorescence; U2OS ROS induction; ROS induction (% of piperlongumine), % at 10 µM; 46,000 compounds, 2% hits; AID 624156, 2012; in the data active means ROS induction above about 79%, passing the limit was not always enough;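 further: 0% = DMSO vehicle median and 100% = reference compound median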
PD-1 reversal = activators reversing PD-1 mediated T-cell inhibition, primary screen, luminescence, primary human CD4 T cells, PD-L1 beads | CellTiter-Glo 96 h | AID 2316, 2010 | activation, % (test concentration not listed) | 29,000 tested, under 10 active; call rule not given here;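 further: 0% = median vehicle wells and 100% = positive control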
* hit, by the source's call; ? = inconclusive; . = no result shown.

SMILES	U2OS ROS induce	PD-1 reversal
C[C@H](CO)N1C[C@H](C)[C@H](CN(C)Cc2ccc(F)cc2)Oc2ncc(-c3cccc(C(F)(F)F)c3)cc2C1=O	77*	.
C[C@@H]1CN([C@H](C)CO)C(=O)c2cc(NC(=O)Cc3ccccc3)ccc2O[C@H]1CN(C)Cc1ccc(Oc2ccccc2)cc1	-1	2
Cc1[nH]n(-c2ccccc2)c(=O)c1/C=C1\C=NN=C1c1ccccc1	106*	-19
O=C(CCCn1c(=O)c2cccn2c2ccccc21)NCCc1ccccc1	-5	.
C[C@H](CO)N1C[C@H](C)[C@H](CN(C)C(=O)Nc2ccc(C(F)(F)F)cc2)Oc2ccc(NC(=O)Nc3cccc4ccccc34)cc2CC1=O	2	.
Clc1ccccc1/C=C/C=Nc1ccc(N2CCOCC2)cc1	128*	0
C[C@@H]1CCCCO[C@@H](CN(C)C(=O)C2CCCCC2)[C@@H](C)CN([C@H](C)CO)C(=O)c2cc(NS(=O)(=O)c3ccc(Cl)cc3)ccc2O1	101*	-2
O=C(O)c1cccc(Nc2nc(Nc3ccccc3)nc(N3CCCC3)n2)c1	150*	.
C[C@@H]1CCCCO[C@H](CN(C)C(=O)Nc2cccc3ccccc23)[C@@H](C)CN([C@H](C)CO)C(=O)c2cc(NS(=O)(=O)c3ccc(Cl)cc3)ccc2O1	89*	-4
C[C@@H]1CCCCO[C@H](CN(C)C(=O)CCCN(C)C)[C@@H](C)CN([C@H](C)CO)C(=O)c2cc(NS(=O)(=O)c3ccc(Cl)cc3)ccc2O1	99*	.
O=C(NCc1ccco1)c1cnn2c(C(F)F)cc(-c3ccccc3)nc12	193*	-3
NC(=O)CSc1ncnc2c1nnn2Cc1ccc(F)cc1	135*	.
COCCOC(=O)N1C(=O)[C@@]2(c3cc(C#Cc4ccc(OC)cc4)ccc31)[C@H](c1ccccc1OCCO)N1[C@H](c3ccccc3)[C@H](c3ccccc3)OC(=O)[C@H]1[C@@H]2C(=O)N1CCc2cc(OC)c(OC)cc2C1	112*	.
CC(=O)Oc1ccc2occ(C(=O)c3ccc(Br)s3)c2c1	30	-1
O=C(c1cnn2c(C(F)(F)F)cc(-c3ccccc3)nc12)N1CCCC1	6	.
C[C@@H]1CN([C@H](C)CO)C(=O)c2cc(NC(=O)Cc3ccccc3)ccc2O[C@H]1CN(C)Cc1ccc(-c2ccccc2)cc1	100*	-10
CC(C)NC(=O)N(C)C[C@@H]1Oc2ncc(-c3cc4ccccc4o3)cc2C(=O)N([C@H](C)CO)C[C@@H]1C	-6	.
C[C@@H]1CCCCO[C@H](CN(C)C(=O)CCCN(C)C)[C@@H](C)CN([C@H](C)CO)C(=O)c2cc(NC(=O)NC3CCCCC3)ccc2O1	22	-1
Cn1c(SCC(=O)Nc2ccc(Oc3ccccc3)cc2)nnc1-c1ccccc1Cl	8	-1
CCCCc1ccc(NC(=O)N=S2CCN(c3ncc(C(F)(F)F)cc3Cl)CC2)cc1	-1	0
COc1ccc(Cl)cc1NC(=O)COc1ccc([N+](=O)[O-])cc1	3	1
C[C@H]1CN([C@@H](C)CO)C(=O)Cc2cc(NS(=O)(=O)c3cn(C)cn3)ccc2O[C@H]1CN(C)S(=O)(=O)c1cn(C)cn1	-5	0
Cc1ccccc1/C=N/NC(=O)CCCCC(=O)NO	21	.
O=C(CC1OCCN(Cc2ccccc2)C1=O)Nc1cccc(Cl)c1 (centres undefined)	.	-1
CC(=O)OC[C@]12[C@H](OC(C)=O)[C@H](OC(C)=O)[C@@H]3[C@@H](OC(C)=O)[C@@]14O[C@@]3(C)COC(=O)c1ncccc1CC[C@H](C)C(=O)O[C@@H]([C@H](O)[C@@H]2OC(=O)c1ccccc1)[C@]4(C)O	?	-6
SMILES	U2OS ROS induce	PD-1 reversal
O=C(O)c1cnn2c(C(F)(F)F)cc(-c3ccco3)nc12	-13	.
C[C@H](CO)N1C[C@H](C)[C@H](CN(C)C(=O)Nc2ccc(F)cc2)Oc2ncc(-c3cccc(F)c3)cc2C1=O	75	.
Cc1cc(C)c(OCC(=O)Nc2cccc(NC(=O)c3ccco3)c2)c(Br)c1	176*	0
C[C@@H]1CN([C@H](C)CO)C(=O)c2cc(NC(=O)Nc3ccc(C(F)(F)F)cc3)ccc2O[C@H]1CN(C)C(=O)Nc1ccc2c(c1)OCO2	-9	4
COc1ccc(-c2cc(C(=O)NC3CCCCC3C)c3ccccc3n2)cc1 (centres undefined)	0	.
Cc1nnsc1-c1nnc(SCC(=O)N(c2ccccc2)C2CCCCC2)n1C1CC1	0	.
CCC(Sc1nnc(N)s1)C(=O)Nc1sc2c(c1C#N)CCCC2 (centres undefined)	-4	1
CC(=O)Nc1ccc(NC(=O)CCSc2ccccc2)cc1	-2	.
COc1ccc(-c2cc(C(F)(F)F)n3nc(C(=O)NCc4ccco4)cc3n2)cc1OC	33	-2
O=C(CSc1nccc(-c2csc(COc3ccccc3Cl)n2)n1)c1ccccc1	-3	.
COCCOC(=O)N1C(=O)[C@@]2(c3cc(C#CC4=CCCCC4)ccc31)[C@H](C(=O)N1CCN(c3ncccn3)CC1)[C@H]1C(=O)O[C@H](c3ccccc3)[C@H](c3ccccc3)N1[C@@H]2c1ccccc1OCCO	128*	.
COCCOC(=O)N1C(=O)[C@@]2(c3ccccc31)[C@H](C(=O)N1CCc3cc(OC)c(OC)cc3C1)[C@H]1C(=O)O[C@H](c3ccccc3)[C@H](c3ccccc3)N1[C@@H]2c1ccccc1OCCO	121*	.
O=C(CSc1nc(O)cc(=O)[nH]1)Nc1cc(Cl)cc(Cl)c1	-1	2
C[C@@H]1CCCCO[C@@H](CN(C)C(=O)NC2CCCCC2)[C@@H](C)CN([C@H](C)CO)C(=O)c2cc(NS(C)(=O)=O)ccc2O1	-9	0
CCC(C)NC(=O)c1cnn2c(C(F)(F)F)cc(-c3ccccc3)nc12 (centres undefined)	129*	.
N#Cc1ccc(C#CCOC(=O)Nc2ccc(Cl)cc2)cc1	-8	.
C[C@@H]1CN([C@H](C)CO)C(=O)CCCn2cc(nn2)CO[C@@H]1CN(C)S(=O)(=O)c1ccccc1	104*	.
O=C1C(=O)N(Cc2ccco2)C(c2cccc(Oc3ccccc3)c2)C1C(=O)c1cccs1 (centres undefined)	.	2
COc1ccc([Si](C)(C)[C@H]2[C@H](CCn3cc(CCO)nn3)O[C@@]3(C(=O)N(Cc4ccc(N5CCOC5=O)cc4)c4ccccc43)[C@@H]2C)cc1	145*	.
Cc1ccc(NS(=O)(=O)c2cc(C(=O)Nc3ccccc3C(=O)N3CCCC3)ccc2Cl)cc1C	-6	-1
COc1ccc(Cl)cc1NC(=O)CN(C)S(=O)(=O)c1ccc2ccccc2c1	.	1
CS(=O)(=O)N(CC(=O)Nc1c(F)cccc1F)c1cccc(Cl)c1Cl	6	2
COc1ccc(-c2cc(=O)c3c(O)cc(O)cc3o2)cc1	39	.
C[C@@H]1CN([C@@H](C)CO)C(=O)c2cc(NC(=O)Nc3cccc4ccccc34)ccc2O[C@@H]1CN(C)C(=O)Nc1ccc(C(F)(F)F)cc1	42	-3
C[C@@H]1CN([C@H](C)CO)C(=O)c2cccc(NC(=O)CCCCCC(=O)Nc3ccccc3N)c2O[C@@H]1CN(C)Cc1ccc(C(F)(F)F)cc1	57	1
SMILES	U2OS ROS induce	PD-1 reversal
CC1=CC(C)C2(COC(=O)Nc3ccccc3)COC(c3cccnc3)C1C2C (centres undefined)	-2	0
C=CCN1C(=O)[C@@]2(O[C@@H](CCn3cc([C@H](O)c4ccccc4)nn3)[C@H]([Si](C)(C)c3ccc(OC)cc3)[C@H]2C)c2cc(N3CCOC3=O)ccc21	63	.
COC(=O)c1sc2nc(C)cc(C(F)(F)F)c2c1N	4	.
CC1=NN(c2ccccc2)C(=O)C1/C=C1\SC(=S)N(CC2CCCO2)C1=O (centres undefined)	37	.
C/C=C/[C@H](CCn1cc([C@H](O)c2ccccc2)nn1)[Si](C)(C)c1ccc(OC)cc1	110*	.
CC(=O)c1cccc(NC(=O)CSc2nc(N3CCCCC3)nc(N3CCCCC3)n2)c1	20	1
CC(C)NC(=O)N(C)C[C@@H]1OCCCC[C@@H](C)Oc2ccc(NS(=O)(=O)c3ccc(Cl)cc3)cc2C(=O)N([C@H](C)CO)C[C@@H]1C	11	0
C[C@H](CO)N1C[C@H](C)[C@H](CN(C)S(=O)(=O)c2cccs2)OCc2cn(nn2)CCCC1=O	28	.
Cc1cc(-n2nc3ccccc3n2)c2oc(SCc3nnc(-c4ccccc4)o3)nc2c1	3	0
CCOC(=O)CSc1n[nH]c(-c2ccc(Cl)cc2)n1	6	0
C[C@@H]1CN([C@@H](C)CO)C(=O)c2cccc(NC(=O)Nc3ccc(C(F)(F)F)cc3)c2O[C@H]1CN(C)Cc1ccc(C(=O)Nc2ccccc2N)cc1	91*	-5
O=C1NC(=O)N(c2ccccc2F)C(=O)/C1=C/c1cn(CC(=O)N2CCCC2)c2ccccc12	100*	.
